# GC-B act: GC-B (human) receptor activation; HEK293-GC-B cells, CNP EC30, cGMP TR-FRET; 0% at EC30 CNP, 100% saturating CNP; activation, % at 10 µM; 370,000 tested, 0.11% active; AID 1920062;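 active means activation at 10 µM reaching about 35% in either raw or pattern-adjusted values, limit read from the data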
# Target sequence (P20594 whole entry, looked up): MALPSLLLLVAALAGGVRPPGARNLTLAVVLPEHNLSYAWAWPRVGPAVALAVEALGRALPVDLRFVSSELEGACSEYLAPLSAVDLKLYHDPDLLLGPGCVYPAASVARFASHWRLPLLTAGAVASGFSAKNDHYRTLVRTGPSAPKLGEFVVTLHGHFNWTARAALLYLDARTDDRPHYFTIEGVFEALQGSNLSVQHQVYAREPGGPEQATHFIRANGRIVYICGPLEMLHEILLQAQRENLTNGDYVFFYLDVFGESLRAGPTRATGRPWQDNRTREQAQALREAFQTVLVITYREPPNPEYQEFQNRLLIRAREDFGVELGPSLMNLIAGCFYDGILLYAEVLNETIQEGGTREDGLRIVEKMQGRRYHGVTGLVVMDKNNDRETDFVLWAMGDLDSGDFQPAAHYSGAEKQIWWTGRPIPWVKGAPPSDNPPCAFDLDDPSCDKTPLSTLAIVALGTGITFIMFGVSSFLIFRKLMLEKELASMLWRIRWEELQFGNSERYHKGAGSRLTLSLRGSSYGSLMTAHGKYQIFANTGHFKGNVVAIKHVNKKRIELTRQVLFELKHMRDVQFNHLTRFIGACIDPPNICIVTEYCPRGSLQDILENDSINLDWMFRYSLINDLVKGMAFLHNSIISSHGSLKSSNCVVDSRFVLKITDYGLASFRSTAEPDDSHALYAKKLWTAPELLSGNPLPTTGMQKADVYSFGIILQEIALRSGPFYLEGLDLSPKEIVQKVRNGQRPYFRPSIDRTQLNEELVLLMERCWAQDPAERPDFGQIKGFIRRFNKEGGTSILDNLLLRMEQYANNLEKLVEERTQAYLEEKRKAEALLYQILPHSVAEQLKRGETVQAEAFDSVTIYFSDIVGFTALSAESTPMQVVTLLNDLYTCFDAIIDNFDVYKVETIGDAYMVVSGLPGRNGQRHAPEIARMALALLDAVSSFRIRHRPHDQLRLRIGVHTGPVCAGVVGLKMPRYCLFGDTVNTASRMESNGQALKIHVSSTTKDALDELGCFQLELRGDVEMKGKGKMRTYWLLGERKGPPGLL
# GC-A act: GC-A (human) enzyme activation; 370,000 tested, 0.14% active; AID 1671463; P16066; HEK293 GC-A cells, cGMP TR-FRET, EC30 ANP; 0% at EC30 ANP, 100% saturating ANP; activation, % at 10 µM; in the data active means activation above about 40%
# Myeloid diff MLP: promotes myeloid progenitor differentiation. ER-HoxA9 myeloid progenitors, lysozyme-GFP differentiation, flow cytometry. calls only at 10 µM. 360,000 tested, 1% active. AID 624256;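 active means normalized GFP-positive differentiation at or above the plate's own cutoff, the solvent-only control mean plus 3 SD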;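 further: cells exposed to compound for four days before flow analysis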
# Exocytosis inh: lytic granule exocytosis inhibition. inhibition, % at 10 µM. 360,000 tested, 0.66% active. TALL-104 LAMP-1 surface exposure, flow cytometry; cells stimulated with thapsigargin and PMA;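 active means inhibition above about 55%, limit read from the data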
# Myeloid diff: compounds promoting myeloid differentiation; calls only; 2,300 tested, 2% active; shares compounds with Myeloid diff MLP; ER-HoxA9 myeloid progenitors, GFP/Mac1 double-positive flow;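 active means share of green or green-and-red cells above 9 and 9% in run 1 or 4 and 3% in run 2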
# GFP autofluor: flagged as fluorescent in myeloid differentiation counter-screen; 2,300 tested, 7.4% active; ER-HoxA9 myeloid progenitors, no estrogen, GFP autofluorescence flow cytometry; vehicle wells 0%, positive control 100%; fluorescence response, % (test concentration not listed); shares compounds with Myeloid diff MLP;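 active means over 5% cells positive for green fluorescent reporter, or over 2% positive for both it and APC stain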;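 further: range taken on the double positive population between DMSO and positive control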
# The depositor's hits bear a star; i = inactive; ? = inconclusive; . = no result given; + = active, no number. An excerpt weighted towards active compounds, which were near 1.8% of everything screened.
SMILES,GC-B act,GC-A act,Myeloid diff MLP,Exocytosis inh,Myeloid diff,GFP autofluor
Cc1cc(C)nc(NC(=S)Nc2ccc(Br)cc2Cl)c1,-2,0,i,-1,.,.
O=C(CCc1nc(-c2ccccc2F)no1)NC1CCN(Cc2ccccc2)CC1,8,-1,i,15,i,0
O=C(NC1CCCC1)c1nc(-c2c(F)cccc2F)oc1-c1ccccc1,0,2,i,5,.,.
Cc1cnc(NC(=O)CSc2ccccc2)s1,7,5,+,8,i,0
CCOC(=O)c1c(C)[nH]c(C(=O)N/N=C\c2ccccc2Cl)c1C,0,-1,i,-1,i,0
COc1ccc(NS(=O)(=O)c2cccc(C(=O)NNC(=O)COc3ccccc3)c2)cc1,-3,0,+,2,i,0
C[C@H](O)CNC(=O)c1[nH]cnc1C(=O)N[C@@H](C)c1ccccc1,2,3,i,-4,.,.
Cc1cccc(NC(=O)c2ccccc2SCc2ccc(F)cc2)n1,-6,-2,+,1,i,0
CCOc1ccccc1OC(=O)c1ccco1,0,1,i,4,i,1
CCOc1ccc(Br)cc1S(=O)(=O)Nc1cccc(S(=O)(=O)NC2=NCCC2)c1,-6,1,i,-2,.,.
CN(C)c1ccc(C=NN2C(=O)CSC2=S)c(Cl)c1,2,-3,+,-2,i,0
COc1ccc(-c2csc3ncnc(N4CCN(c5ccc(OC)cc5)CC4)c23)cc1,-6,-3,i,10,.,.
N#Cc1cccc(NC(=O)OCCN2C(=O)CCC23CCC(c2ccccc2)CC3)c1 (stereo not given),-7,-14,.,.,.,.
COc1cccc(-c2nc(CN3CCN(C(=O)c4ccco4)CC3)c(C)o2)c1OC,4,-2,i,7,.,.
CN(C)c1cc(Nc2ccc(O)cc2)c([N+](=O)[O-])c2nonc12,-2,6,i,-5,.,.
COC(=O)c1cccc(C#CC(NP(=O)(c2ccccc2)c2ccccc2)c2ccccc2)c1 (stereo not given),-18,-12,i,3,i,0
Nc1nc2nc(-c3ccccc3)cc(C(F)(F)F)c2s1,0,10,i,38,.,.
O=C(CSc1nnc(COc2ccccc2)n1Cc1ccco1)Nc1ccc(OCc2ccccc2)cc1,8,1,.,.,.,.
CCCC[C@H]1C2CC(OC(=O)Nc3ccc4c(c3)OCO4)C(C2)[C@H]2CCCCN21 (stereo not given in full),1,4,.,.,.,.
CCCOc1ccc([C@@H]2C3CN(C(=O)OCC)CC=C3C(C#N)=C(N)C2(C#N)C#N)cc1OC (stereo not given in full),-1,2,+,5,i,0
N#Cc1c(N)nc(SCc2ccccn2)c(C#N)c1-c1cccs1,4,10,i,37,i,0
CCCCCC[C@@H](CN(CCCC)S(C)(=O)=O)c1ccccc1,3,-7,.,.,.,.
CCc1nc2ccc(C(=O)NCCOc3ccc(OC)cc3)cn2c1N(C)CCCc1ccccc1,0,-5,i,8,.,.
O=C1C2C(C(=O)N1CC1CCCO1)C1C=CC2C12CC2 (stereo not given),-8,-5,.,-1,i,1
CC(=O)c1cccc(NC(=O)C2(C)Cc3c(-c4ccccc4)ccnc3O2)c1 (stereo not given),-1,-2,i,0,.,.
SMILES,GC-B act,GC-A act,Myeloid diff MLP,Exocytosis inh,Myeloid diff,GFP autofluor
Cc1cccc(Nc2c([N+](=O)[O-])ccc3nonc23)c1,4,0,i,3,.,.
CN(C)S(=O)(=O)c1cccc(NC(=O)c2cccc(S(=O)(=O)N3CCCCCC3)c2)c1,4,2,+,4,i,0
Cc1ccc(N)c(C(O)(C(F)(F)F)C(F)(F)F)c1,-5,6,i,-8,.,.
CCN(CC)C(=O)CSc1nnc([C@@H](NC(=O)OC(C)(C)C)C(C)C)o1,8,-2,i,1,i,1
Cc1c(Cl)cccc1NC(=S)NCCc1ccc(Cl)cc1,-2,-2,i,26,.,.
COc1ccc(CNC(=O)C2CCCN(S(=O)(=O)c3c(C)n[nH]c3C)C2)cc1 (stereo not given),5,0,i,2,i,2
O=C(c1ccc(F)cc1)C(CN1CCOCC1)c1ccccc1 (stereo not given),-19,-8,?,9,.,.
CC(=O)N/N=C/c1cc(C(C)(C)C)cc(/C=N/NC(C)=O)c1O,3,2,+,8,i,0
N#C/C(=N\Nc1ccc(S(=O)(=O)N2CCc3ccccc32)cc1)C(N)=S,2,-3,+,1,i,0
Cc1occc1C(=O)N/N=C/C(Br)=C/c1ccccc1,1,-1,+,-2,i,0
CC(Sc1nnc(CN2CCCC2)n1Cc1ccccc1)C(=O)Nc1ccc(F)c(F)c1F (stereo not given),-6,-6,i,-1,.,.
Cc1ccc(S(=O)(=O)N2CC3(O)CN(C(=O)OC(C)C)N(C(=O)OC(C)C)CC3(OC(=O)NCc3ccccc3F)C2)cc1 (stereo not given),6,-1,i,7,.,.
COC(=O)[C@@]12C[C@@H](CC(=O)NCc3ccc(OC)c(OC)c3)C(=O)N(Cc3ccco3)C1=CCC(C)(C)C2,2,3,i,1,.,.
O=C(Nc1ccccc1[N+](=O)[O-])c1nc[nH]c1C(=O)NCCO,-3,-6,+,-2,i,0
CC(COc1ccc(C#N)cc1)CN1CCC(C(O)(c2ccccc2)c2ccccc2)CC1 (stereo not given),-17,-24,.,.,.,.
CN(Cc1ccccc1)C(=O)OCc1cn(Cc2ccc(F)c(F)c2)nn1,7,0,.,.,.,.
COC(=O)c1ccc(S(=O)(=O)N2CCC(NC(=O)COc3ccc(F)cc3)CC2)cc1,-2,-5,.,.,.,.
Cc1ccc(S(=O)(=O)N2CCN(C(=O)CN3CCN(c4ccc(O)cc4)CC3)CC2)cc1,-3,-1,+,5,i,0
O=C(NC1(C(F)(F)F)NC(=O)N(Cc2ccco2)C1=O)c1cccnc1 (stereo not given),1,5,+,3,i,0
CCOC(=O)C1CC2=C(CC(C)(C)CC2=O)N(CCOC)C1=O (stereo not given),-5,0,i,-5,.,.
CCCN1C(=O)c2cccc3c(N4CCCCC4)ccc(c23)C1=O,4,1,+,0,i,1

# Bioassay records (PubChem)
